Assay outcomes: PubChem BioAssay, Broad Institute
Vif imaging: HIV Vif inhibition; HEK293T cells, Vif self-association by quenched fluorescence, imaging, 24 h; inhibition, % at 7.49 µM; 340,000 compounds, 0.35% hits; AID 602346; in the data active = inhibition above about 50%, passing the limit was not always enough; inconclusive = no clear call, values can overlap the other calls; inactive = below about 31%
Wnt bcat act: activators of Wnt/beta-catenin signaling | Wnt/beta-catenin reporter cell assay, activator, plate reader | activation, % at 9.35 µM | 300,000 compounds, 1.2% hits | AID 743398; in the data active = activation above about 30%, passing the limit was not always enough; inconclusive = no clear call, values can overlap the other calls;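 also: 0% = neutral control wells and 100% = positive control wells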
Glyco luc inh: blocks N-linked glycosylation in D54 reporter cells | D54 ERlucT glycosylation luciferase reporter, 24 h; percent of 100 nM tunicamycin response | reporter increase, % at 12.5 µM | 360,000 compounds, 0.23% hits;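 active = mean luciferase reporter signal, scaled so untreated is 0 and the glycosylation-blocking control 100, at or above a set limit in every replicate; inconclusive = mean reaches the limit but not every replicate does; inactive = mean below the limit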;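 also: luciferase carries N-glycosylation sites so blocking glycosylation raises the light; 0% = median of neutral control wells and 100% = median of 100 nM tunicamycin wells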
PvdQ acylase: P. aeruginosa PvdQ acylase inhibition; purified PvdQ acylase, fluorescence plate reader; inhibition, % at 10 µM; 340,000 compounds, 0.063% hits; in the data active = inhibition above about 30%, passing the limit was not always enough; inconclusive = no clear call, values can overlap the other calls;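 also: 0% = vehicle neutral wells and 100% = reference inhibitor wells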
esBAF inh: inhibitors of esBAF chromatin remodeling in mouse ES cells; 350,000 compounds, 2% hits; Bmi1-luciferase knock-in reporter, 24 h; 100% = twice the neutral-well signal; reporter increase, % at 12.5 µM; in the data active = activation above about 40%; inconclusive = no clear call, values can overlap the other calls;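 also: 0% = median of the plate's neutral control wells and 100% = double that signal; a rise in the Bmi1 reporter signal indicates esBAF inhibition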
MITF TRPM1 HTS: increases MITF-driven TRPM1 promoter luciferase signal. SK-MEL-5 TRPM1-promoter luciferase, 24 h; % of positive control, neutral wells = 0. activation, % at 12.5 µM. 300,000 compounds, 0.75% hits. AID 588334;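 active = mean activation of at least 80% with every replicate also reaching 80%; inconclusive = mean reaches 80% but some replicate falls short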;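 also: 0% = neutral control wells and 100% = parthenolide positive control wells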
The depositor's hits bear a star; ? = inconclusive; . = no result shown; + = active, no number. Most compounds without a hit are left out; they make up all but 2.9% or so of the library.

SMILES	Vif imaging	Wnt bcat act	Glyco luc inh	PvdQ acylase	esBAF inh	MITF TRPM1 HTS
COC(=O)N(C)C[C@@H]1OCc2ccccc2-c2c(n(C)c3ccccc23)C(=O)N([C@@H](C)CO)C[C@H]1C	.	.	.	.	1.1	.
CCCC(=O)Nc1ccc2c(c1)C(=O)N(C)C[C@@H](OC)[C@@H](C)CN(Cc1ccccc1)[C@@H](C)CO2	.	.	.	.	0.7	.
CNc1cnc(-c2ccsc2)cn1	0.7	0.3	2.5	.	?	.
O=C(c1ccccn1)c1ccc2ccccc2n1	0.0	43.5*	-1.8	.	.	.
O=C(/C=C/c1ccc(N2CCCCC2)c([N+](=O)[O-])c1)c1ccc(O)cc1	4.7	?	9.6	-2.1	60.3*	13.1
COCCn1c(SCC(=O)Nc2ccccc2OC)nnc1-c1ccco1	-10.6	0.2	1.0	-13.1	0.4	-20.2
COc1ccccc1Nc1nnc(SCC2CCCCO2)s1 (stereo not given)	2.7	4.4	-13.3	-16.3	.	-1.6
Cc1ccc2c(CNCc3ccccc3)cc(=O)oc2c1	0.9	-1.6	28.9*	-15.0	.	-6.6
COc1ccc(CCN2C(=O)c3cccnc3C2=O)cc1OC	55.9*	.	1.1	0.3	-2.2	-3.9
Cc1nc2c(-c3ccccc3)c(C)nn2c(N)c1-c1ccccc1	-3.9	.	-2.5	-8.6	.	86.5*
Clc1ccccc1-c1nc2ccccc2[nH]1	-0.2	47.7*	-1.6	-5.3	.	.
CC(C)(C)NC(=O)C(=O)N/N=C/c1cccs1	0.3	21.8	-0.9	-1.0	45.6*	.
CC1CCCCN1C(=O)c1cc(-c2ccc3c(c2)OCO3)on1 (stereo not given)	-4.2	35.7*	-10.7	6.8	30.7	139.4*
Cc1noc(C)c1NC(=O)N(C)C[C@@H]1Oc2c(NC(=O)Nc3cccc4ccccc34)cccc2C(=O)N([C@@H](C)CO)C[C@@H]1C	.	.	.	.	6.0	.
CCCCc1cc(=O)oc2cc(OCc3cc(OC)c(OC)c(OC)c3)c(Cl)cc12	-3.5	-2.7	0.5	3.3	-4.0	.
Cc1cc(C)cc(C(=O)O/N=C(\N)c2ccc(Br)cc2)c1	1.7	.	1.3	-3.8	10.0	20.8
COc1ccccc1OCC(=O)Nc1ccc(S(=O)(=O)N2CCN(C)CC2)cc1	-3.6	0.3	-0.7	-5.7	6.4	12.9
CCOC(=O)c1ccc(N)cc1	4.9	0.4	-0.8	-1.9	4.2	15.2
Cc1cc(Cl)ccc1NC(=O)c1ccc2c(c1)OCO2	-3.2	11.0	-2.4	2.0	77.1*	.
N#Cc1c(C(F)(F)F)cc(-c2ccco2)nc1SCc1ccncc1	+	.	8.2	-8.0	.	-17.5
CC(=O)c1c(C)[nH]c(C(=O)Nc2ccc(Cl)cc2)c1C	-15.9	14.0	2.3	-11.4	60.2*	77.1
O=C(NC12CC3CC(CC(C3)C1)C2)c1ccc(-c2ccc(Cl)cc2)o1	-1.1	-1.7	-4.1	-2.2	.	48.7
Cc1noc(C)c1S(=O)(=O)N(C)C[C@H]1Oc2ccc(NC(=O)C3CCCCC3)cc2CC(=O)N([C@@H](C)CO)C[C@H]1C	.	.	.	.	-3.3	.
COc1ccc(/C=N/n2c(N)nc3ccccc32)cc1OC	0.8	.	0.2	2.4	25.7	43.3
O=C(NCCCc1ccccc1)c1ccccc1O	-0.7	6.8	-0.9	-5.1	70.0*	44.4
SMILES	Vif imaging	Wnt bcat act	Glyco luc inh	PvdQ acylase	esBAF inh	MITF TRPM1 HTS
c1ccc(CCc2nc(-c3ccccc3)no2)cc1	1.3	0.9	-1.7	6.7	46.0*	71.5
C[C@@H]1CN([C@@H](C)CO)C(=O)c2cc(NS(C)(=O)=O)ccc2O[C@H]1CN(C)Cc1ccc(Cl)c(Cl)c1	.	.	.	.	1.5	.
Cn1c2ccccc2c(=O)c2cc(C#Cc3ccccn3)ccc21	4.9	21.4	-0.2	-27.5	1.6	102.4*
Cc1ccc(C(=O)Nc2ccc3c(c2)OCO3)cc1S(=O)(=O)N1CCCC1	-20.9	.	-2.0	-6.1	79.2*	46.0
O=C(/C=C/c1ccco1)Oc1cccc2cccnc12	-5.8	0.2	1.3	-12.4	.	-15.8
Cc1cc(NCCCn2ccnc2)n2nc(-c3ccc(Cl)cc3)cc2n1	.	28.0	2.5	35.5*	.	42.2
c1cc(-c2cc3cc4c(cc3cn2)OCO4)cs1	-2.5	49.7*	-2.9	-2.7	76.6*	?
CCOC(=O)Cc1csc(NC(=O)c2cccs2)n1	3.3	.	-0.2	-12.4	63.5*	65.6
COc1ccc(Oc2nnc(C)c3ccccc23)cc1	15.6	41.6*	-2.4	-3.0	49.8*	88.8*
Nc1ccc(C(=O)OCc2nc3c(ccc4ccccc43)[nH]2)cc1	-17.5	13.0	-9.7	-8.5	78.8*	45.1
O=C(Nc1cc(Cl)ccc1N1CCOCC1)c1ccc(Br)o1	12.2	1.1	1.2	-11.1	-5.4	-5.4
C[C@H](CO)N1C[C@H](C)[C@H](CN(C)C(=O)Nc2ccc3c(c2)OCO3)Oc2ccc(NC(=O)c3ccncc3)cc2C1=O	.	.	.	.	34.4	.
CCCC12CN3CCN(CC(C3)/C1=N\NC(=O)c1ccccc1N)C2	-1.2	37.3*	1.0	-1.2	.	-3.7
Cc1ccnc2nc(C(=O)Nc3ccc(S(=O)(=O)N4CCCC4)cc3)nn12	2.0	6.1	2.3	11.8	.	0.3
C[C@@H]1CCCCO[C@H](CN(C)S(C)(=O)=O)[C@@H](C)CN([C@@H](C)CO)C(=O)c2cc(NS(=O)(=O)c3cn(C)cn3)ccc2O1	.	.	.	.	2.4	.
COc1cc(/C=C2/C(=N)N3C(=NC2=O)SN=C3S(C)(=O)=O)ccc1OC(=O)c1ccco1	15.7	-0.2	1.4	0.1	-4.1	2.9
C[C@@H]1CN([C@H](C)CO)C(=O)c2cccc(NS(=O)(=O)c3cccs3)c2O[C@H]1CN(C)S(=O)(=O)c1ccccc1	.	.	.	.	0.0	.
CN1CCc2c(sc3nc(SCC(=O)NCc4ccco4)n(-c4ccccc4)c(=O)c23)C1	-3.1	16.4	-4.9	-10.0	70.3*	49.7
CCCCn1c(SCc2c(C)noc2C)nc2cc(S(N)(=O)=O)ccc21	12.6	.	39.7*	5.6	-14.7	-7.7
C[C@H](CO)N1C[C@H](C)[C@@H](CN(C)C(=O)Nc2ccc3c(c2)OCO3)Oc2c(NS(=O)(=O)c3ccccc3)cccc2C1=O	-3.3	4.4	-1.5	5.4	3.4	1.4
Cc1ccc(OCc2cc(C(=O)N3CCN(c4ccccc4)CC3)no2)cc1C	-5.7	35.6*	-5.0	0.0	?	82.5*
C[C@@H]1CN([C@H](C)CO)C(=O)c2cc(C#CCc3ccccc3)cnc2O[C@@H]1CN(C)C(=O)C1CC1	.	.	.	.	1.4	.
NC(=O)C1CCN(Cc2nc(-c3cccs3)no2)CC1	-1.3	1.6	1.3	-7.0	-1.5	.
COc1ccc(CNC(=O)c2ccc3ccccc3n2)cc1	-0.5	1.3	0.8	-1.6	82.5*	.
Cc1c(-c2cccc(Cl)c2)nc2ccccc2c1C(=O)OC/C(O)=C(\C#N)c1nc2ccccc2[nH]1	-4.1	-1.8	63.2*	-8.2	-7.4	-4.7
C[C@H](CO)N1C[C@H](C)[C@@H](CN(C)C(=O)C2CCC2)Oc2ncc(C3=CCCC3)cc2C1=O	.	.	.	.	-3.2	.
Nc1c(-c2ccccc2)cnc2c(-c3ccccc3)cnn12	14.0	11.9	-15.8	8.5	-54.6	.
